Rows were chosen to be rich in hits. Some 6.7% of all compounds tested hit in one or more screens of this group.
BoNT F protease = BoNT F light chain protease inhibition. Multiplex microsphere protease cleavage assay, flow cytometry. inhibition, % at 10 µM. 360,000 compounds, 0.22% hits; in the data active = inhibition above about 35%, passing the limit was not always enough; inconclusive = no clear call, values can overlap the other calls
Mtb FBA inh = Mtb fructose-bisphosphate aldolase inhibition | P9WQA3 | AID 588726 | 360,000 compounds, 2.3% hits | inhibition, % at 1 µM | purified M. tuberculosis FBA, fluorescence read-out; in the data active = inhibition above about 27%
Anthrax LF inh2 = inhibitors of Bacillus anthracis lethal factor protease. P15917. multiplex microsphere protease cleavage assay, LF. inhibition, % at 10 µM. 360,000 compounds, 0.12% hits. AID 588501
Target sequence (P15917 whole entry, looked up): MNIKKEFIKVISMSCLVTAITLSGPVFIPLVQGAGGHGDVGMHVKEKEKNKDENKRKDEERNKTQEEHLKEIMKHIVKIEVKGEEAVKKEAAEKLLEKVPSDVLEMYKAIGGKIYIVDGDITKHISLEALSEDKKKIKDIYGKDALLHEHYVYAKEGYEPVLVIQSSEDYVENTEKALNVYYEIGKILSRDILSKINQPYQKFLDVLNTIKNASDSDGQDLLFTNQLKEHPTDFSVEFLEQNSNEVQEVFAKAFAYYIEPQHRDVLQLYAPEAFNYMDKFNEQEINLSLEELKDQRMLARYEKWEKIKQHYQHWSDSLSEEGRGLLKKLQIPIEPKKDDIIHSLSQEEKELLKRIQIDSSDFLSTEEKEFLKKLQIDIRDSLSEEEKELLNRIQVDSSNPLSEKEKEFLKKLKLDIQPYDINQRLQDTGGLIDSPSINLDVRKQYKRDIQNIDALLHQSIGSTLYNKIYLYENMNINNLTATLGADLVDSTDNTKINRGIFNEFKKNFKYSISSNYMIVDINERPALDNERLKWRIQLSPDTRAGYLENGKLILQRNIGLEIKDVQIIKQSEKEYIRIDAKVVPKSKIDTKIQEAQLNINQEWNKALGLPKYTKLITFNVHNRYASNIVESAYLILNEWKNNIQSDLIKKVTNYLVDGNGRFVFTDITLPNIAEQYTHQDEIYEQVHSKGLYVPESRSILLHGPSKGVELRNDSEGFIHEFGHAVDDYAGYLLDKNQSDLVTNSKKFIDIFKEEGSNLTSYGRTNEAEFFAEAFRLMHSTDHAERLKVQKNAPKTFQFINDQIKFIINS
Bead autofluor = counter-screen for toxin protease inhibitors: compound fluorescence; AID 624483; fluorescence intensity (test concentration not listed); 360,000 compounds, 3.1% hits; compound autofluorescence counterscreen, microsphere flow cytometry; stronger effect = higher value; in the data active = fluorescence intensity above about 16000; inconclusive = no clear call, values can overlap the other calls
GDH-TPI inh = counter-screen for M. tuberculosis FBA inhibitors: GDH-TPI coupled enzymes | GDH-TPI coupled enzyme counterscreen, NADH absorbance | 360,000 compounds, 1.2% hits | AID 588335 | inhibition, % at 4.8 µM; in the data active = inhibition above about 30%
BoNT-A LC inh2 = BoNT A light chain protease inhibition | multiplex microsphere protease substrate cleavage, flow cytometry | inhibition, % at 10 µM | 360,000 compounds, 0.17% hits | AID 588499
Large screens that a line does not name were inactive. Cut-off read from the data, not from the text of the source, unless noted: active = inhibition above about 30%; inconclusive = no clear call, values can overlap the other calls; inactive = below that.

CCOC(=O)c1ccc2c(c1)N(Cc1ccccc1C)C(=O)c1ccccc1S2=O (stereo not drawn)	Bead autofluor 22107
Clc1ccc(N2COC3c4cccc5cccc(c45)C32)cc1 (stereo not drawn)	Bead autofluor 22405
CCOc1ccccc1/C=c1\sc2ncnn2c1=O	Bead autofluor 21270, BoNT-A LC inh2 inconclusive
CCOC(=O)C1CCN(Cc2ccc(OC)c(C)c2OC)CC1	Bead autofluor 16792
O=C(Nc1ccccc1)Nc1cccc(-c2cn3cccnc3n2)c1	none
COC(=O)C1=C(c2cc3ccccc3o2)C[C@@H]2CC[C@H]1N2C(=O)N1CCCC1	none
Cn1c(SCc2cccc(Br)c2)nnc1-c1ccccn1	BoNT F protease inconclusive
COc1cccc(-c2cnc3c(NC(C)=O)cc(-c4ccccc4OC)cn23)c1	none
CCN1CCC(NC(=O)c2cc(OC)c(OC)cc2OC)CC1	Bead autofluor 21698, BoNT-A LC inh2 inconclusive
COc1ccc(CC(NC(C)=O)C(=O)NC2CCN(S(=O)(=O)c3ccc(NC(C)=O)cc3)CC2)c(OC)c1 (stereo not drawn)	none
Cc1ccc2nc(-c3ccc(NC(=O)CN4CCN(c5ccccn5)CC4)cc3)sc2c1	Mtb FBA inh 39.9
NC(c1ccccc1)c1csc(Nc2ccc(C(=O)NCCCO)cn2)n1 (stereo not drawn)	none
CS(=O)(=O)Oc1ccc2c(c1)O/C(=C\c1cccnc1)C2=O	BoNT F protease inconclusive
CC(=O)/C=C/c1ccccc1	none
COc1ccc(C2C3=C(CC(C)(C)CC3=O)N(CCN3CCOCC3)C3=C2C(=O)CC(C)(C)C3)cc1	none
CCN1C(=O)/C(=C\N2CCCCCC2)SC1=S	none
CC(C)CC(NC(=O)C(NC(=O)OC(C)(C)C)C(C)C)C(=O)N1CCCC1C(N)=O (stereo not drawn)	none
CCc1ccc2c(c1)C(c1cccs1)=NNC(c1cccnc1)=N2	Bead autofluor 19854, BoNT-A LC inh2 inconclusive
CCCC(=O)NC(c1ccco1)c1c(O)ccc2ccccc12 (stereo not drawn)	Bead autofluor 24638, BoNT-A LC inh2 inconclusive
O=C(CSc1n[nH]c(=O)n1-c1ccccc1)Nc1ccccc1	none (no result: BoNT F protease, Anthrax LF inh2, Bead autofluor, BoNT-A LC inh2)
O=C(NCCCN1CCCC1=O)Nc1ccc(Br)cc1Cl	none
O=C(NCc1ccc(F)cc1)c1noc2c1CCCC2	Bead autofluor 19451
Cc1ccc(S(=O)(=O)N(C)C)cc1NC(=O)c1cc(-c2ccco2)nc2ccccc12	Mtb FBA inh 45
O=c1c2c([nH]c3ccccc13)CCCCC2	none
COc1ccc(C2=CC(=O)C[C@H](c3ccc(OC)c(OC)c3)C2)cc1	none
O=C(Nc1nncs1)c1cccc(S(=O)(=O)N2CCOCC2)c1	Bead autofluor 16353
Cc1nn(Cc2ccccc2Cl)c(C)c1NC(=O)c1nc2ncccn2n1	GDH-TPI inh 37
CC(C)Cn1cc(C(=O)N2CCC3(CC2)OCCO3)c2c3ccccc3n(C)c2c1=O	Mtb FBA inh 37
CCOC(=O)CN1C(=O)C(C)(C)Oc2ccc(C(=O)Nc3ccccc3OC)cc21	Bead autofluor 20848
CCN(CC)CCNc1ncnc2c1sc1nc(N3CCOCC3)c3c(c12)CCCC3	GDH-TPI inh 35
COc1cccc(C(=O)/C=C/Nc2cc(C)ccc2O)c1	Bead autofluor 23605
Cc1coc2cc3oc(=O)c(CCC(=O)NCC(=O)O)c(C)c3cc12	Mtb FBA inh 27.6
CCOc1ccccc1NC(=O)c1cc2ccccc2oc1=O	BoNT F protease 39.9
Cc1ccc2cc(C)c(SCC(=O)NCc3ccco3)nc2c1	none
Cc1noc(C)c1C(=O)Nc1sc2c(c1C(N)=O)CCCCC2	Bead autofluor 22480
O=C(NC1CCCCCC1)c1cc2c(=O)n3ccccc3nc2s1	Mtb FBA inh active
CCOC(=O)CN1N=C(/C=C/c2ccc(OC)cc2)CCC1=O	GDH-TPI inh 37.9
O=C(COc1ccc2c3c(c(=O)oc2c1)CCCC3)N1CCN(c2ccc(F)cc2)CC1	none
CC1Oc2ccccc2N(CC(=O)N(Cc2ccccc2)Cc2ccccn2)C1=O (stereo not drawn)	Bead autofluor 23187
O=[N+]([O-])c1cccnc1NCCc1c[nH]c2ccccc12	none
COc1cccc(CN2CC(C(=O)NCCCn3ccnc3C)CCC2=O)c1 (stereo not drawn)	none
O=C(Nc1ccc(-c2nnc(-c3ccco3)o2)cc1)C(c1ccccc1)c1ccccc1	none
